High-throughput results (PubChem)
HEK293 tox = HEK 293 cell cytotoxicity; HEK 293 viability, ATP luminescence (CellTiter-Glo), 48-72 h; Potency, µM (top dose mostly 115 µM), for the others: at the highest dose activity change, negative = cytotoxicity, actives largely listed as inhibitors; actives 6.6% (n = 94,000); AID 1345083; note: nearly all actives have a fitted effect of over 60% in size
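HEK 293 cells seeded at 250 cells/well were exposed to compound for 48 or 72 hr at 37 degree Celsius. Viability taken as ATP content by CellTiter-Glo luminescence.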
FLuc inh = inhibitors of firefly (Photinus pyralis) luciferase. P08659. purified P. pyralis luciferase, luminescence, biochemical. Potency, µM (highest dose often 115 µM), usual class: inhibitors. actives 2.5% (n = 76,000). AID 1347043; note: nearly all actives have a fitted effect of over 65% in size
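Purified P. pyralis luciferase (10nM final) in 50mM Tris acetate pH 7.5, 10mM Mg acetate, 0.01% Tween-20, 0.05% BSA with 10uM D-luciferin and 10uM ATP. Compounds titrated qHTS. Luminescence imaged on CCD.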
NPR1 antag = antagonists of human natriuretic peptide receptor Npr1; actives 1.6% (n = 76,000); P16066; Potency, µM (series often up to 46.3 µM), for inactives: at the top dose activity change, negative = inhibition, usual class: inhibitors; HEK293 hNpr1 GloSensor cGMP, ANP-stimulated luminescence; calls by dose curve; note: nearly all actives have a fitted effect of over 60% in size
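Compound pre-incubated 30 min at room temperature on GloSensor-loaded HEK293 cells stably carrying hNpr1 and the pGS-40F cGMP biosensor. Stimulation uses hNppA at 0.1 nM final; luminescence is taken at baseline and 20 min post-agonist.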
NIH3T3 tox = cytotoxic compounds in NIH 3T3 cells; NIH 3T3 viability, CellTiter-Glo ATP luminescence, 48-72 h; Potency, µM (highest dose often 96.7 µM), for the others: at the top dose activity change, negative = cytotoxicity, usual class: inhibitors; actives 4.3% (n = 94,000); AID 1345082; note: nearly all actives have a fitted effect of over 55% in size
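ATP-dependent luminescence (CellTiter-Glo) served as the viability signal for NIH 3T3 cells treated with compound for 48 or 72 hr at 37 °C.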
GPT2 inhibitor = blocks human glutamate pyruvate transaminase 2; Recombinant GPT2, coupled pyruvate oxidase/HRP Amplex Red fluorescence; actives 0.25% (n = 100,000); Potency, µM (series often up to 57.7 µM), without a hit: at the top dose activity change, negative = inhibition, actives largely listed as inhibitors; note: nearly all actives have a fitted effect of over 60% in size
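GPT2 10ng/uL, a-KG 250uM, L-Ala 2mM, HEPES pH7.5 + 0.0001% Tween; 30 min RT. Then Amplex mix (PO/HRP/ThPP), 30 min RT dark, fluorescence. AOA 50uM used as positive control.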
An asterisk follows results filed as active; i = inactive; ? = inconclusive; nt = not tested or not shown; ! = a repeat was not active; [ ] = another dose, or the depositor's remark. Only some compounds are listed: those with a hit (about 10% of all), similar ones and a draw of the others. Unless noted, calls come from the whole dose curve; as a rule, active = well fitted curve in the direction sought with a large enough effect; inconclusive = small, poorly fitted or top-dose-only effect, or another doubt; inactive = no such curve, though single readings can be large; an effect the other way counts as inactive or inconclusive. % is set by controls: 0 for no effect and ±100 for the full control effect; potency is the fitted concentration of half-maximal effect.

SMILES	HEK293 tox	FLuc inh	NPR1 antag	NIH3T3 tox	GPT2 inhibitor
COc1cccc(C(=O)N2CCN(C(=O)c3nc4cccnc4n(Cc4ccccc4OC)c3=O)CC2)c1	i	nt	nt	-5%	-22%
CN1CCc2c([nH]c3ccccc23)C12CCN(C(=O)c1cc(CN3CCOCC3)on1)CC2	?	i	-2%	-18%	-1%
COC(=O)[C@@H]1Cc2c([nH]c3ccccc23)[C@H]2C[C@H](NCCc3cnc[nH]3)C[C@@H](c3ccccc3F)N21	22µM*	i	-21%	?	-2%
CN1CCC2(C1)CN(Cc1ccccc1)c1ccc(C(=O)Nc3ccc(F)cc3)cc12 (stereo not drawn)	40µM*	i	-1%[70.6 µM]	25µM*	i
O=C(NCCc1ccccc1)c1cn2cc(-c3ccc(C(F)(F)F)cc3)sc2n1	-4%	nt	nt	-12%	-8%
COc1ccc(Nc2ccnc(N3CCN(C(=O)c4ccc(F)cc4)CC3)n2)cc1	22µM*	nt	nt	13µM*	0%
CCOC(=O)c1cccc(NC(=O)c2c(C)oc3ccn(Cc4ccc(F)cc4)c(=O)c23)c1	40µM*	i	-5%	?	-11%
CCCCCCN1CCCC12Cc1ccccc1CNC2=O (stereo not drawn)	?	nt	nt	?	i
COc1cccc(-c2ccc(CN3CCCC(NC(=O)c4ccc(C(F)(F)F)cc4)C3)cc2)c1 (stereo not drawn)	-33%	nt	nt	-24%	i
O=C(NC1CCCC1)c1csc(N2CCN(c3ccccc3F)CC2)n1	?	i	?	25µM*	i
COc1ccc(-c2cc(C(=O)Nc3cccc(C(F)(F)F)c3)c3cnn(C)c3n2)cc1	35µM*	nt	nt	?	nt
Cc1ccc(-c2cccc(CN3CCCC(NC(=O)C4CC4)C3)c2)cc1Cl (stereo not drawn)	35µM*	nt	nt	?	-9%
COc1ccnc(-c2nnc3ccc(N(C)c4ccccc4)nn23)c1	45µM*	i	-13%[70.6 µM]	20µM*	1%[88.5 µM]
Cc1ccc(-c2cc(N3CCCN(C(=O)c4cccc(N(C)C)c4)CC3)n[nH]2)cc1C	?	?	?	40µM*	?
CN(C)c1ccc(CN2Cc3[nH]cnc3C[C@H]2c2nc(-c3ccncc3)no2)cc1	-26%[172 µM]	i	1%[70.6 µM]	?	-7%[88.5 µM]
COc1ccccc1-c1ccc2ncn(Cc3ccccc3)c(=O)c2n1	?	i	3%[70.6 µM]	7.9µM*	-9%[88.5 µM]
CCOC(=O)N1CCC(N(C)CC2CCN(CCc3ccc(F)cc3)CC2)CC1	?	i	1%	?	i
COc1ccc(-c2cccc(C(=O)NCc3ccc(C(F)(F)F)cc3)c2)nn1	40µM*	nt	nt	?	nt
CSc1ccc(-c2cccc(C(=O)NCCNC(=O)N(C)C)c2)cc1	25µM*	nt	nt	?	i
CC(CCc1ccccc1)NCC(O)c1ccc(O)c(C(N)=O)c1 (stereo not drawn)	nt	nt	nt	nt	i
Cc1nn2c(c1-c1ccccc1Oc1ccccc1)N(CC1CCOCC1)CCC2	?	i	-16%[70.6 µM]	?	2%[88.5 µM]
CC(C)c1noc(CC2CCN(C(=O)Cc3ccc(F)cc3)CC2)n1	-19%	i	-23%	-42%	i
COC1CCN(C(=O)C2(C)CN(Cc3ccccc3)Cc3ccc(Nc4ccccc4)nc32)CC1 (stereo not drawn)	?	i	-17%	?	-37%
C#Cc1cccc(C(=O)N2CCC(Cc3ccc(Cl)cc3)(C(=O)OCC)CC2)c1	?	i	-5%	20µM*	-14%
O=C(NCc1ccccc1Cl)c1ccc2oc(-c3ccnc(Cl)c3)nc2c1	-6%[172 µM]	nt	nt	-20%[138 µM]	-1%[88.5 µM]
SMILES	HEK293 tox	FLuc inh	NPR1 antag	NIH3T3 tox	GPT2 inhibitor
O=C1OCCCN1CCNc1ccc(-c2nc(-c3ccccc3F)no2)cn1	?	35µM*	-25%	-37%	i
CC(=O)Nc1nc2c(Oc3cc(-c4ccc(C(F)(F)F)cc4)ncn3)cccc2s1	nt	nt	nt	nt	0%
OC[C@@H]1CN(Cc2ccco2)C[C@H]1c1nc(-c2ccncc2)no1	?	?	-2%	-10%	i
CCc1nc2c(c(-c3ccc(O)cc3)n1)CN(Cc1cccc3ccccc13)CC2	89µM*	i	-21%	?	i
Cc1ccccc1C(=O)N1CCCN(c2nnc3ccc(Cl)cn23)CC1	-16%	i	-5%	-16%	3%
CN1C[C@@H](NC(=O)CC(C)(C)CC(=O)O)C[C@H]1c1nc(-c2ccccc2)no1	-5%[172 µM]	?	8%[70.6 µM]	-13%[174 µM]	-14%[88.5 µM]
O=C(NCc1ccccc1Cl)c1ccc2nnc(-c3ccoc3)n2c1	112µM*	nt	nt	?	-7%[88.5 µM]
COCCNC(=O)c1cn2ccnc(-c3ccc(OC)cc3)c2n1	i	i	-1%	4%	-22%
O=C1CO[C@H]2CCN(CCCc3ccccc3)CC[C@@H]2N1c1ccccc1	100µM*	i	-26%[70.6 µM]	89µM*	-11%[88.5 µM]
CC(C)C(=O)NC1CCCN(c2ccc3nnc(-c4ccccc4)n3n2)C1 (stereo not drawn)	-23%	nt	nt	-31%	nt
COCC(=O)N[C@@H]1CN(C(=O)NCc2ccccc2)CC[C@@H]1c1nc(C)no1	-2%	i	8%	-5%	i
O=C(NCc1ccc(C(F)(F)F)cc1)C1CCN(C(=O)c2ccc(-c3cncnc3)cc2)CC1	?	nt	nt	18µM*	nt
CCNC(=O)N1CCC(Cc2ccc(C(=O)N3CCN(c4ccccc4)CC3)cc2)CC1	?	nt	nt	?	-15%
COc1ccc(CNC(=O)[C@@H](C)C2CC[C@@]3(C)CC[C@H](NC(=O)C4CC4)[C@@H](C)[C@@H]3[C@H]2O)cc1 (stereo partly drawn)	?	i	-2%	-27%	?
O=C(CCc1ccccc1)N1CC(Oc2ccc(-c3nc(-c4ccccc4)no3)cc2)C1	?	?	?	-18%	-3%
COC(=O)CNC(=O)C1CCCN1Cc1cccc(-c2ccc(C)c(Cl)c2)c1 (stereo not drawn)	40µM*	nt	nt	?	nt
O=C(NCc1cc2n(n1)CCNC2)c1cc2c(s1)CCCCC2	-2%	32µM*	3%	i	-12%
O=C(c1nc(-c2ccc(F)cc2)c2ccccn12)N1CCOCC1	112µM*	i	0%[70.6 µM]	-26%[138 µM]	2%[88.5 µM]
COC(=O)N1CCCN(c2ccc3nnc(C4CC4)n3n2)CC1	-27%[172 µM]	nt	nt	?	nt
CC1(c2ccccc2)N(Cc2ccccc2)C(=O)OC12CCN(C(=O)COc1ccccc1)CC2 (stereo not drawn)	?	i	2%	28µM*	-14%
